According to PubChem BioAssay AID463173 (ICCB-Longwood Screening Facility, Harvard Medical School, 2010):
In all, about 52,000 compounds went through this assay and about 4,300 (8.3%) were called active. The list comes from a sample in which actives are over-represented; it also holds similar structures and randomly drawn compounds. Unmarked numbers belong to inactive results. Cut-off read from the data, not from the text of the source: active = survival mostly below about 52% (no sharp cut-off); inactive = mostly above about 56%.

Each compound was assayed on DeltatarO mutant (assay: growth inhibition of S. aureus wild type versus tarO mutant, primary screen, teichoic acid synthesis inhibitors, RN4220, OD600 (AID 463173)). Conditions: OD600, 18 h, hits give low values, screened at 18.75 µg/mL (by protocol).

| Compound | survival |
| --- | --- |
| CCOC(=O)CSc1nc2sc3c(c2c(=O)n1Cc1ccccc1)CCC(C(C)(C)C)C3 (stereo not given) | 61% |
| COc1ccc2c(c1)-c1nc(NC(=O)c3ccc(C)cc3)sc1CC2 | 5% (active) |
| CCOc1cc(CNC(=O)Cn2c(=O)c3cccn3c3ccc(F)cc32)cc(OCC)c1OCC | 50% |
| Cc1ccc(-c2ccc(CCC(=O)O)n2-c2cccc(C)c2C)cc1 | 34% (active) |
| CCOc1ccccc1N1CC(c2nc3ccccc3n2CCOc2ccccc2)CC1=O (stereo not given) | 32% (active) |
| CCc1ccccc1NC(=O)C(CC)Oc1ccccc1-c1nnc(-c2ccccc2)o1 (stereo not given) | 32% (active) |
| CCOC(=O)c1sc(=S)n(C)c1C | 88% |
| Cc1ccc(-n2ncc(C(=O)NCc3ccccn3)c2C2CCN(C(=O)OC(C)(C)C)CC2)cc1C | 102% |
| COc1ccc(CNC(=O)c2nc(SCc3ccccc3F)ncc2Cl)cc1 | 81% |
| Oc1ccccc1-c1nc(/C=C/c2ccc(F)cc2)no1 | 79% |
| Cc1ccccc1N1CCN(S(=O)(=O)c2ccccc2)CC1 | 28% (active) |
| Cc1ccc(C)c(S(=O)(=O)Nc2ccc3c(c2)CCCN3C(=O)c2cccs2)c1 | 47% (active) |
| Cc1nc(-c2ccc(F)cc2)sc1CCNC(=O)c1ccco1 | 116% |
| Cc1nc2sc(C(=O)N(C)Cc3ccccc3)c(NC(=O)c3ccccc3)c2c(C)c1Cl | 60% |
| Cc1ccc(CNC(=O)C(C)n2c(=O)cc(-c3ccccc3)c3c(C)nn(C)c32)cc1 (stereo not given) | 80% |
| CCSc1nc2c([nH]c3ccccc32)c(=O)n1-c1ccc(F)cc1 | 87% |
| COc1ccc(N2CCN(C(=O)Nc3cn(CC(C)C)c(=O)c4ccccc34)CC2)cc1 | 83% |
| COc1ccc(CCN2C(=O)c3[nH]nc(-c4ccccc4O)c3C2c2cccc(OC)c2)cc1 (stereo not given) | 66% |
| COc1ccccc1NC(=O)Cn1nc2c3cc(F)ccc3n(Cc3cccc(C)c3)cc-2c1=O | -2% (active) |
| Cc1cc(C)c2oc(C(=O)Nc3c(C(=O)c4ccccc4)oc4ccccc34)cc(=O)c2c1 | 55% |
| O=C1CSC(N(c2ccccc2)c2ccccc2)=N1 | 96% |
| COc1ccc(OCC(=O)OCc2cc(=O)n3nc(-c4cccs4)sc3n2)cc1 | 94% |
| COc1ccc(CNC(=O)C2(c3cccs3)CCOCC2)cc1 | 72% |
| Cc1cccc(NC(=O)CSc2nc3c([nH]c4ccccc43)c(=O)n2-c2ccc(F)cc2)c1C | 49% |

| Compound | survival |
| --- | --- |
| O=C(Nc1cccc(-c2nc3cc(Cl)ccc3o2)c1)c1cc([N+](=O)[O-])ccc1N1CCOCC1 | 40% (active) |
| Cc1cc(F)ccc1NC(=O)c1sc2nc(-c3cccs3)ccc2c1N | 45% (active) |
| COc1ccc(Cn2c(SCC(=O)Nc3ccc(OC)cc3)nc3ccccc32)cc1 | 88% |
| CCOc1ccc(Cn2nnc(C(=O)Nc3cccc(SC)c3)c2N)cc1 | 30% (active) |
| CCN1C(=O)c2ccccc2Sc2ccc(NC(=O)Nc3ccc(Br)c(C)c3)cc21 | 71% |
| Cc1ccc2nc(NCc3ccc(F)cc3)c3nncn3c2c1 | 121% |
| CCc1noc(-c2ccc(N(C)Cc3ccc(OC)cc3)c([N+](=O)[O-])c2)n1 | 75% |
| COc1ccc(Cl)cc1-n1c(CCC(=O)O)ccc1-c1ccc(C)cc1 | 73% |
| CC(C)Oc1ccccc1-c1nc(SCC(=O)c2ccc(F)cc2)n[nH]1 | 40% (active) |
| O=c1n(Cc2ccc(F)cc2Cl)c2ccccc2c2nc(-c3ccccc3)nn12 | 125% |
| COc1cc2c(C(=O)N3CCN(c4cc(Cl)ccc4C)CC3)cn(CC(C)C)c(=O)c2cc1OC | 40% (active) |
| COc1ccc(NC(=O)Cn2cc(C(=O)C3CC3)c3ccccc32)cc1 | 88% |
| Cc1ccc(OCc2nc(-c3ccc(C(=O)N4CCN(c5ccc(Cl)cc5)CC4)cc3)oc2C)cc1 | 76% |
| CCOC(=O)c1ccc(NS(=O)(=O)c2ccc3c(c2)n(C)c(=O)n3C)cc1 | 96% |
| O=S(=O)(NCc1ccco1)c1ccc(-c2ccc(S(=O)(=O)NCc3ccco3)cc2)cc1 | 64% |
| c1csc(-c2nc3ccccn3c2Nc2ccc3c(c2)OCCO3)c1 | 89% |
| Cc1cccc(N2CCN(C(=O)CCn3c(=O)c4cccn4c4cccnc43)CC2)c1C | 59% |
| O=C(CSc1oc(-c2ccc(F)cc2)nc1S(=O)(=O)c1ccc(Br)cc1)NC1CCCCC1 | 64% |
| Cc1ccc2c(=O)cc(C(=O)Nc3ccc(S(=O)(=O)N4CCC(C)CC4)cc3)oc2c1C | 60% |
| Cc1ccc(C)c(NC(=O)n2ncc3cc(Cl)ccc32)c1 | 82% |
| O=C(Nc1ccc(C(F)(F)F)cc1)C1(c2cccs2)CCOCC1 | 87% |
| Cc1nn(CC(=O)Nc2ccccc2C(F)(F)F)c(=O)c2cccn12 | 93% |
| COc1ccc(C2=CC(c3ccccc3F)n3ncc(C(=O)Nc4ccc(C)cc4)c3N2)cc1 (stereo not given) | 107% |
| Cc1ccc(C(C)C)c(OCC(=O)Nc2cccc(-c3nc4ncccc4o3)c2)c1 | 2% (active) |

| Compound | survival |
| --- | --- |
| CCOC(=O)c1cc(-c2ccc(F)cc2)n(CCC(=O)NCc2ccccc2OC)c1C | 52% (active) |
| COC(=O)c1c(NC(=O)CS(=O)(=O)c2ccc(C)cc2)sc2c1CCCCC2 | 76% |
| CCn1c(=O)c2cc(C(=O)NCCc3cc(OC)ccc3OC)sc2c2ccccc21 | 34% (active) |
| CC1CCN(c2ccc(-c3cccc(NS(=O)(=O)c4ccc(Cl)s4)c3)nn2)CC1 | 72% |
| Cc1ccc(OC(=O)c2cccnc2)cc1 | 97% |
| CC(=O)c1c(C)n(-c2ccc(C)cc2)c2ccc(OC(=O)COc3ccccc3)cc12 | 62% |
| CCCn1cnc2cc(NC(=O)c3cc(OC)c(OC)c(OC)c3)ccc21 | 66% |
| N#CCCn1c(=O)n(CCC#N)c(=O)n(CCC#N)c1=O | 79% |
| COC(=O)c1c(NC(=O)c2cc3nc(-c4ccc(Br)cc4)cc(C(F)(F)F)n3n2)sc2c1CCCC2 | 70% |
| COc1ccc(NC(=O)c2c(NC(=O)c3cccc(C)c3)sc3c2CCC3)cc1 | 64% |
| N#Cc1cc2cc3c(cc2nc1SCC(=O)N1CCN(c2ccc(F)cc2)CC1)OCCO3 | 67% |
| Cc1c(Cl)cccc1NC(=O)Cn1c(CCC(=O)O)ccc1-c1cccs1 | 50% |
| CCN(CC)c1nc(-c2ccc(C(C)(C)C)cc2)nc2ccccc12 | -1% (active) |
| O=C(Nc1cnn(C23CC4CC(CC(C4)C2)C3)c1)c1cc(-c2ccccc2)on1 | 101% |
| O=C(CSc1nc2c([nH]c3ccccc32)c(=O)n1-c1ccccc1F)Nc1cccc(C(F)(F)F)c1 | 74% |
| CCN(CC)CC(=O)N1CCCC1=O | 100% |
| N#Cc1c(-n2ncnc2-c2ccccc2C(F)(F)F)sc2c1CCCCC2 | 6% (active) |
| CC(Sc1nc(-c2ccccc2)cc(C(F)(F)F)n1)C(=O)N1CCCC1 (stereo not given) | 101% |
| COc1ccc(Nc2ncc(C(=O)Nc3cc(Cl)c(OC)cc3OC)c3ccccc23)cc1 | 72% |
| CCOc1ccc(-c2cc3c(=O)n(CC(=O)NCc4ccccc4)ccn3n2)cc1 | 83% |
| COc1ccc(OCc2nc3ccccc3n2Cc2ccc(C(C)(C)C)cc2)cc1 | -9% (active) |
| Cc1ccc(Cl)cc1NC(=O)CCCn1c(=O)c2cccn2c2ccccc21 | 61% |
| Cc1nnc(NC(=O)CSc2nc3c([nH]c4ccccc43)c(=O)n2-c2ccc(Cl)cc2)s1 | 73% |
| COC(=O)c1ccccc1NC(=O)NCCc1c(C)nn(C)c1C | 86% |

| Compound | survival |
| --- | --- |
| COc1ccccc1N1CCN(C(=O)c2cc3c(=O)n(Cc4ccco4)ccc3nc2C)CC1 | 80% |
| CN1C(=O)Cc2cc(S(=O)(=O)CCC(=O)N3CCN(c4ccc(Cl)cc4)CC3)ccc21 | 86% |
| CC(=O)Nc1ccc(NCc2cccs2)cc1 | 101% |
| O=C(Nc1cccc(F)c1)c1oc2ccccc2c1NC(=O)C12CC3CC(CC(C3)C1)C2 | 72% |
| CCOC(=O)c1ccc(N2C(=O)c3n[nH]c(-c4ccco4)c3C2c2ccc(OC)cc2OC)cc1 (stereo not given) | 89% |
| COc1ccc(C2C(C#N)=C(N)Oc3cc4c(cc32)OCO4)cc1 (stereo not given) | 79% |
| O=C(Nc1ccc(O)c(-c2nc3ccccc3o2)c1)c1ccc(-c2cccc(Cl)c2)o1 | 49% |
| CCN(CC)c1cc(NC2CCCCC2)c2c3c(onc13)-c1ccccc1C2=O | 1% (active) |
| CCc1ccc(N2C(=O)CSC23C(=O)N(Cc2cccc(F)c2)c2ccccc23)cc1 (stereo not given) | 124% |
| Cc1ccc(-n2nc3c(N4CCC(C(=O)NC5CCCCC5)CC4)nnc(C)c3c2C)cc1 | 81% |
| CC(C)(C)C1CCc2nc(NC(=O)c3ccc([N+](=O)[O-])cc3)sc2C1 (stereo not given) | 95% |
| O=C(CSc1nc(O)cc(=O)[nH]1)Nc1ccccc1 | 82% |
| O=C1NC2(CCCCC2)C(=O)N1c1ccc(Cl)cc1 | 109% |
| CCOC(=O)c1cc2c(=O)n3ccccc3nc2n(Cc2ccco2)c1=NC(=O)c1ccccc1Br | 71% |
| CCCCCc1ccc(-c2ccc(C(=O)Oc3ccc(C(=O)OC)cc3)cc2)nc1 | 71% |
| COc1ccc(C2(C(=O)N3CCCC3)CCCC2)cc1OC | 89% |
| Cc1cccc(N2CCN(C(c3ccccc3)c3nnc(-c4ccccc4Cl)o3)CC2)c1C (stereo not given) | 51% |
| CCOC(=O)c1ccc(N2C(=O)c3[nH]nc(-c4ccc(C)cc4)c3C2c2ccc(O)c(OCC)c2)cc1 (stereo not given) | 87% |
| COc1cc(C(=O)N2CCC(c3ccncc3)CC2)cc(OC)c1OC | 88% |
| CC(C)Oc1ccc(CNC(=O)C2=Cc3ccccc3OC2)cc1 | 67% |
| CC1Cc2ccccc2N1S(=O)(=O)c1nnc(NC(=O)c2cccc(F)c2)s1 (stereo not given) | 6% (active) |
| COc1cccc(C(=O)Nc2nc3nc(C)c(C)c(=O)n3[nH]2)c1 | 104% |
| CCc1ccc(S(=O)(=O)Nc2cc(-c3cn4ccccc4n3)ccc2C)cc1 | 74% |
